Records with an inconclusive call do not appear. Activity calls are given as the source filed them. Calls come from the whole dose curve; as a rule, active = well fitted curve in the direction sought with a large enough effect; inconclusive = small, poorly fitted or top-dose-only effect, or another doubt; inactive = no such curve, though single readings can be large; an effect the other way counts as inactive or inconclusive.
How the values were obtained:
[1] = MultiTox-Fluor Cytotoxicity Assay - LYMP1-003 - Dead Cells (AID 961);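 note: cells exposed to compound for 16 h at 37 °C; nearly all actives have a fitted effect of over 70% in size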
Summary of the method: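 Acute toxicity is scored as increased dead-cell protease activity in human lymphoblastoid LYMP1-003 cells after 16 h compound exposure in complete culture medium. Activity is normalized to DMSO basal and 15 uM tetraoctylammonium bromide as full response.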

[2] = MultiTox-Fluor Cytotoxicity Assay - LYMP1-003 - Live Cells (AID 962);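 note: cells exposed to compound for 16 hours at 37 °C; cytotoxic hits lower the live-cell protease signal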
Summary of the method: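 LYMP1-003 lymphoblastoid cells, 2500/well in complete medium, treated 16 h at 37 C; live-cell protease cleavage of GF-AFC read by fluorescence (Ex/Em 405/510) after 60 min reagent; AC50 from Hill fits of concentration-response.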

[3] = Cell Viability - LYMP1-003 - Assay at 40 hr (AID 964); note: series mostly up to about 92 µM; nearly all actives have a fitted effect of over 60% in size
Summary of the method: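 LYMP1-003 human lymphoblastoid cells, 2500/well, preincubated 5 h at 37 C, then treated with compound for 40 h at 37 C. Intracellular ATP read by CellTiter-Glo luminescence after 30 min at room temperature; AC50 from Hill-equation fits.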

[4] = Cell Viability - LYMP2-003 (AID 965);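 note: cells exposed to compounds for 24 h before reading; nearly all actives have a fitted effect of over 50% in size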
Summary of the method: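 qHTS, human lymphoblastoid line, 2500 cells/well, complete medium. 24 h drug, 37 C. ATP-based luminescent readout; Hill-fit AC50.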

[5] = Cell Viability - LYMP2-004 (AID 966); note: nearly all actives have a fitted effect of over 65% in size
Summary of the method: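 Lymphoblastoid LYMP2-004 cells, 2500 per well, were preincubated for 5 hr and then treated with compound for 24 h at 37 C in complete medium. Viability was read as cellular ATP by CellTiter-Glo luminescence, and AC50 values were taken from Hill fits to concentration-response data.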

[6] = Cell Viability - LYMP2-005 (AID 967); note: series mostly up to about 92 µM
Summary of the method: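 Luciferase-based ATP quantitation served as the viability measure in human lymphoblastoid LYMP2-005 cells exposed to test compounds for 24 h at 37 C in complete culture medium. Potency (AC50) was obtained by fitting concentration-response curves with the Hill equation.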

[7] = Cell Viability - LYMP2-011 (AID 969); note: nearly all actives have a fitted effect of over 60% in size
Summary of the method: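 2500 cells/well in complete medium, compound-treated 24 h at 37 C. Viability read as intracellular ATP by CellTiter-Glo luminescence after 30 min at room temperature. AC50 from Hill fits of qHTS concentration-response data.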

[8] = Cell Viability - LYMP2-013 (AID 970); note: series mostly up to about 92 µM; nearly all actives have a fitted effect of over 55% in size
Summary of the method: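 Human lymphoblastoid LYMP2-013 cells, 2500/well, treated 24 h at 37 C in complete medium; viability as intracellular ATP by CellTiter-Glo luminescence after 30 min. AC50 from Hill fits of qHTS concentration-response.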

[9] = Cell Viability - LYMP2-015 (AID 971); note: nearly all actives have a fitted effect of over 55% in size
Summary of the method: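 LYMP2-015 human lymphoblastoid cells (2500/well) in complete medium, compound-treated 24 h at 37 C; viability read as cellular ATP by CellTiter-Glo luminescence after 30 min at room temperature. AC50 from Hill-equation fits of qHTS concentration-response data.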

[10] = Cell Viability - LYMP2-017 (AID 972); note: series mostly up to about 92 µM; nearly all actives have a fitted effect of over 55% in size
Summary of the method: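 LYMP2-017 human lymphoblastoid cells (2500/well) settled 5 hr at 37 C, then exposed to compound 24 hr at 37 C in complete medium. Viability taken as intracellular ATP by CellTiter-Glo luminescence after 30 min at RT; AC50 from Hill fits.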

[11] = Cell Viability - LYMP2-019 (AID 973); note: nearly all actives have a fitted effect of over 55% in size
Summary of the method: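 Human lymphoblastoid LYMP2-019 cells (2500/well) preincubated 5 h at 37 C, then treated 24 h at 37 C in complete medium. Viability by CellTiter-Glo ATP luminescence after 30 min at room temperature; AC50 from Hill fits.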

[12] = Cell Viability - LYMP2-021 (AID 974)
Summary of the method: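 Human lymphoblastoid LYMP2-021 cells, 2500/well in complete medium, treated 24 hours at 37 C. Intracellular ATP by CellTiter-Glo luminescence (30 min, RT); AC50 from Hill fits of concentration-response.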

[13] = Cell Viability - LYMP2-023 (AID 975)
Summary of the method: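 LYMP2-023 human lymphoblastoid cells, 2500/well, preincubated 5 hr at 37 C, then compound-treated 24 hr at 37 C in complete medium. CellTiter-Glo luminescence (ATP) after 30 min at room temperature; AC50 from Hill-equation fits; tetraoctylammonium bromide positive control.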

[14] = Cell Viability - LYMP2-025 (AID 976); note: series mostly up to about 92 µM
Summary of the method: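 Human lymphoblastoid LYMP2-025 cells, 2500/well, exposed 24 h at 37 C in complete medium in 1536-well qHTS. Viability as cellular ATP by CellTiter-Glo luminescence; AC50 from Hill fits of concentration-response data.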

[15] = Cell Viability - LYMP2-002 (AID 977);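 note: series mostly up to about 92 µM; compound exposure lasted 24 h at 37 °C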
Summary of the method: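 Human lymphoblastoid LYMP2-002 cells, 2500 per well, exposed to compounds for 24 h at 37 C in complete medium; viability read as intracellular ATP by CellTiter-Glo luminescence, AC50 from Hill fits.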

[16] = Cell Viability - LYMP2-006 (AID 978); note: series mostly up to about 92 µM; nearly all actives have a fitted effect of over 60% in size
Summary of the method: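 In this cytotoxicity screen, the human lymphoblastoid line grew in complete medium with test compounds for 24 hr at 37 C. Cellular ATP served as the viability signal.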

[17] = Cell Viability - LYMP2-007 (AID 979);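 note: cells exposed to compound for 24 h before reading; nearly all actives have a fitted effect of over 60% in size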
Summary of the method: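 Human lymphoblastoid LYMP2-007 cells (2500/well) preincubated 5 h at 37 C, then treated 24 h at 37 C in complete medium. Viability by CellTiter-Glo ATP luminescence after 30 min at room temperature; AC50 from Hill fits.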

[18] = Cell Viability - LYMP2-008 (AID 980); note: nearly all actives have a fitted effect of over 60% in size
Summary of the method: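 LYMP2-008 lymphoblastoid cells (2500/well) plated 5 h, then treated 24 h at 37 C in complete medium. Viability read as intracellular ATP by CellTiter-Glo luminescence after 30 min at room temperature; AC50 from Hill fits.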

[19] = Cell Viability - LYMP2-010 (AID 981); note: nearly all actives have a fitted effect of over 55% in size
Summary of the method: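 Human lymphoblastoid LYMP2-010 cells (2500/well) treated 24 h at 37 C in complete medium; viability read as intracellular ATP by CellTiter-Glo luminescence. AC50 from Hill fits of concentration-response data; tetraoctylammonium bromide positive control.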

[20] = Cell Viability - LYMP2-012 (AID 982)

Measured: Potency

C[C@]12C=CC(=O)C=C1CC[C@@H]1[C@@H]2C(=O)C[C@@]2(C)[C@H]1CC[C@]2(O)C(=O)CO
inactive: all assays above

Cc1ncc([N+](=O)[O-])n1CCO
inactive: all assays above

O=C(O)c1cc(=O)[nH]c(=O)[nH]1
inactive: all assays above

Cc1cc(NS(=O)(=O)c2ccc(N)cc2)no1
inactive: all assays above

CC[C@H](C)C(=O)O[C@H]1C[C@@H](C)C=C2C=C[C@H](C)[C@H](CC[C@@H]3C[C@@H](O)CC(=O)O3)[C@H]21
not listed: [3] | [4] | [5] | [6] | [16] | [19]
inactive: all other assays above

NNC(=O)c1ccncc1
inactive: all assays above

O=C(N[C@H](CO)[C@H](O)c1ccc([N+](=O)[O-])cc1)C(Cl)Cl
inactive: all assays above

Reference: PubChem BioAssay (NCATS)
